# Measurements reported in PubChem BioAssay (NCATS).
# Results filed as inconclusive are left out. Where a call stands in place of a potency, no number is given. Activity calls are given as the source filed them. The call rests on the fitted dose curve; in most records, active means well fitted inhibition curve with a large enough effect; inconclusive means small, poorly fitted or top-dose-only effect; inactive means flat fitted curve, though single readings scatter.
# Assay: qHTS to identify inhibitors of the type 1 interferon - major histocompatibility complex class I in skeletal muscle: primary screen against the NCATS LOPAC collection (AID 1347405);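 further: lytic HiBiT luminescence reporting HLA-B protein level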
# Conditions: iHSKM muscle cells, IFN-b-induced MHC-I HiBiT luminescence, 24 h; series mostly up to 45.9 µM
# How it was run: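 After 24 h at 37 C with compounds (7-point, 1:4.3 dilutions, 46 uM top final) plus 4 ng/ml IFN-beta, luminescence from lytic HiBiT detection was measured. HLA-B*08:01 in C25cl48 myoblasts carried an endogenous C-terminal HiBiT tag; medium lacked dexamethasone.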
# Potency means the concentration at half of the fitted maximal effect.
row,SMILES,Potency
1,CNCCCC12CCC(c3ccccc31)c1ccccc12,inactive
2,COc1ccccc1OCCNCC(O)COc1cccc2[nH]c3ccccc3c12 (centres undefined),inactive
3,Cc1ccc(C(=O)Nc2ccc(S(=O)(=O)O)c3cc(S(=O)(=O)O)cc(S(=O)(=O)O)c23)cc1NC(=O)c1cccc(NC(=O)Nc2cccc(C(=O)Nc3cc(C(=O)Nc4ccc(S(=O)(=O)O)c5cc(S(=O)(=O)O)cc(S(=O)(=O)O)c45)ccc3C)c2)c1,inactive
4,CN1CCC(=C2c3ccccc3CC(=O)c3sccc32)CC1,inactive
5,NS(=O)(=O)c1cc2c(cc1Cl)NCNS2(=O)=O,inactive
6,CC(C)NCC(O)c1ccc(O)c(O)c1 (centres undefined),inactive
7,O=C1c2c(O)ccc(O)c2C(=O)c2c(NCCNCCO)ccc(NCCNCCO)c21,2240 nM (active)
8,CCOC(=O)Nc1ccc(NCc2ccc(F)cc2)nc1N,inactive
9,COc1ccc(C2CNC(=O)C2)cc1OC1CCCC1 (centres undefined),inactive
10,CC(C(=O)O)c1cccc(C(=O)c2ccccc2)c1 (centres undefined),inactive
11,CC[C@@]1(O)C(=O)OCc2c1cc1n(c2=O)Cc2cc3c(CN(C)C)c(O)ccc3nc2-1,3550 nM (active)
12,Nc1ccn([C@H]2CC[C@@H](CO)O2)c(=O)n1,inactive
13,CCOC(=O)c1ncn2c1CN(C)C(=O)c1cc(F)ccc1-2,inactive
14,Cc1cn([C@H]2C=C[C@@H](CO)O2)c(=O)[nH]c1=O,inactive
15,COc1nc(C)nc(Cl)c1NC1=NCCN1,inactive
16,CN(Cc1cnc2nc(N)nc(N)c2n1)c1ccc(C(=O)N[C@@H](CCC(=O)O)C(=O)O)cc1,inactive
17,CC(C)NCC(O)COc1ccc(CCOCC2CC2)cc1 (centres undefined),inactive

row,SMILES,Potency
1,CN(C)CCOC(c1ccccc1)c1ccccc1,inactive
2,CCOC(=O)C(C)(C)Oc1ccc(Cl)cc1,inactive
3,CN1CCC(=C2c3ccccc3C=Cc3ccccc32)CC1,inactive
4,CCC1(C)CC(=O)NC1=O (centres undefined),inactive
5,CN1CCN2c3ccccc3Cc3ccccc3C2C1 (centres undefined),inactive
6,NC(=O)OCC(COC(N)=O)c1ccccc1,inactive
7,O=c1[nH]cc(F)c(=O)[nH]1,inactive
8,CC(CCc1ccc(O)cc1)NCCc1ccc(O)c(O)c1 (centres undefined),inactive
9,CN(C)CCC=C1c2ccccc2C=Cc2ccccc21,inactive
10,CN1CCN(C2=Nc3cc(Cl)ccc3Nc3ccccc32)CC1,inactive
11,Cn1cnc2c1c(=O)[nH]c(=O)n2C,inactive
12,Nc1c2c(nc3ccccc13)CCCC2,inactive
13,Nc1nc2c(ncn2COC(CO)CO)c(=O)[nH]1,inactive
14,CN1C(C(=O)Nc2ccccn2)=C(O)c2ccccc2S1(=O)=O,inactive
15,O=C(c1ccc(OCCN2CCCCC2)cc1)c1c(-c2ccc(O)cc2)sc2cc(O)ccc12,inactive
16,C[C@](N)(Cc1ccc(O)c(O)c1)C(=O)O,inactive
17,CCc1cccc2c3c([nH]c12)C(CC)(CC(=O)O)OCC3 (centres undefined),inactive
